Data: PubChem BioAssay AID588742 (Southern Research Specialized Biocontainment Screening …, 2011)
About 410 (23%) of roughly 1,800 compounds were called active. Not all results are given here. Results with a measured potency or affinity are listed apart. Values without a mark were called inactive. No rule for the calls is given here.

assay: viability of Vero cells under compound – cytotoxicity control for flavivirus capping enzyme inhibitors (AID 588742); details: cytotoxicity counter-screen; series mostly up to 40 µM; viability: at the top concentration

| Structure (SMILES) | viability |
| --- | --- |
| Cc1[nH]n(-c2ncc(-c3ccccc3)s2)c(=O)c1C(c1ccc(Br)cc1)C(C#N)C#N (stereo not given) | 98.2% |
| O=C(O)c1cc([N+](=O)[O-])c(Nc2cccc3ccccc23)c([N+](=O)[O-])c1 | 99.5% |
| O=C1Nc2ccc(F)cc2C12Nc1ccccc1-c1nnc(SCc3ccccc3Cl)nc1O2 (stereo not given) | 98.5% |
| CCc1ccc([C@@H]2CC=C(C(=O)O)[C@H](c3ccc(Cl)cc3)N2S(=O)(=O)c2ccc(C)cc2)cc1 | 80.9% |
| O=C(O)[C@H](Cc1ccccc1)N1C(=O)c2c(Cl)c(Cl)c(Cl)c(Cl)c2C1=O | 105% |
| Cc1cc(C)c2nc(N3C(=O)C(O)=C(C(=O)c4ccco4)C3c3cccc(O)c3)sc2c1 (stereo not given) | 104% |
| COc1ccc(CNC(=O)CCCC2=NS(=O)(=O)c3ccccc3N2)cc1 | 94.9% |
| Cc1[nH]n(-c2ccccc2)c(=O)c1C(c1ccccc1[N+](=O)[O-])C(C#N)C#N (stereo not given) | 93.8% |
| O=C1CCC/C1=C/Nc1ccc2c(c1)OCO2 | 108% |
| N#Cc1c2c(c(-c3ccco3)[nH]c1=O)CCCC2 | 95.5% |
| Cn1c(=O)c([N+](=O)[O-])c(Oc2ccccc2)c2ccccc21 | 98.3% |
| O=Nc1c(O)ccc2cc(S(=O)(=O)O)ccc12 | 102% |
| COC(=O)c1cc(C(=O)OC)cc(N2C(=O)CC(NNC(=O)c3ccccc3Cl)C2=O)c1 (stereo not given) | 101% |
| O=C(O)/C=C/C(=O)Nc1ccc(C2(c3ccc(NC(=O)/C=C/C(=O)O)cc3)c3ccccc3-c3ccccc32)cc1 | 92.5% |
| CCCn1nc(NS(=O)(=O)c2cccc3nonc23)c2cc3cccc(C)c3nc21 | 94.3% |
| Cc1ccc(/C=C2\SC(=S)N(NS(=O)(=O)c3ccc(C)cc3)C2=O)cc1 | 96.1% |
| Cc1ccc(-c2nnc(Nc3ccc(CC(N)=O)cc3)c3ccccc23)cc1S(N)(=O)=O | 99.3% |
| Cc1nc(Nc2ccc(C(=O)O)cc2)nc(Nc2ccc(C(=O)O)cc2)c1[N+](=O)[O-] | 97.8% |
| CC1=CC(=O)C(Sc2ccc(C)cc2)=CC1=O | 102% |
| O=C(CCN1C(=O)/C(=C/c2ccc3c(c2)OCO3)SC1=S)Nc1cccc(C(=O)O)c1 | 102% |
| COc1ccc2nc(N3CCC(O)CC3)c(C#N)cc2c1 | 92.7% |
| CCOC(=O)c1c(=O)n(O)c2ccc(C)cc2[n+]1[O-] | 92.2% |
| Cc1ccc(-c2ccc(/C=C3\C(=O)ON=C3c3ccccc3)o2)c([N+](=O)[O-])c1 | 95% [at 20 µM] |
| COc1ccc(/C=C2\C(=O)ON=C2c2ccccc2)cc1OC | 95.4% |

| Structure (SMILES) | viability |
| --- | --- |
| COc1cccc(/C=C2/C(=O)NN(c3ccc(C)c(C)c3)C2=O)c1 | 102% |
| CCOc1cc(/C=N/N=C2/NC(=O)C(CC(=O)O)S2)ccc1OCc1ccc(Cl)cc1 (stereo not given) | 88.4% |
| Cn1cc([N+](=O)[O-])c(C(=O)N(Cc2ccccc2)Cc2ccccc2)n1 | 97.6% |
| CNc1ccc(Br)cc(C(=O)/C=C/c2cccc(OC)c2OC)c1=O | 102% |
| COc1ccc(Br)cc1/C=C/C(=O)NC(=S)Nc1ccc(Cl)c(C(=O)O)c1 | 104% |
| CC1(C)CC(=O)C(C(C2=C(O)CC(C)(C)CC2=O)c2ccc(O)c([N+](=O)[O-])c2)=C(O)C1 | 108% |
| O=C(O)/C(=C\c1c(C(=O)O)[nH]c2cc(Cl)cc(Cl)c12)c1ccccc1 | 102% |
| Oc1c(Br)cc(/C=N/n2c(-c3ccccc3)n[nH]c2=S)cc1Br | 95% [at 20 µM] |
| CCOCCCNC(=O)CC1Oc2ccc(C)cc2NC1=O (stereo not given) | 117% |
| Cc1ccc(CC(CC(=O)Nc2cccc(C(F)(F)F)c2)C(=O)O)cc1 (stereo not given) | 91.2% |
| O=C1CCCC/C1=C/Nc1ccc2c(c1)OCO2 | 95.4% |
| COC(=O)CC1=NN(c2ccccc2)C(=O)/C1=C\c1ccc(OC)cc1 | 99.1% |
| CC(=O)Oc1ccc(/C=C2/C(=O)N(c3ccccc3)N=C2C)cc1 | 98.7% |
| Cc1ccc(C2C(C#N)=C(N)Oc3nc(-c4ccccc4)[nH]c32)o1 (stereo not given) | 95.8% |
| O=C1C(Cl)=C(NCCc2ccccc2)C(=O)c2ccccc21 | 99.4% |
| COc1cccc(/C=C2\SC(=S)N(C(C(=O)O)c3ccccc3)C2=O)c1OC (stereo not given) | 97.6% |
| COc1cc2c3c(c1)-c1c(sn(-c4cc(OC)ccc4OC)c1=S)C(C)(C)N3C(=O)C2=O | 94.1% |
| C#CCOc1c(Br)cc(/C=C2/C(=O)ON=C2C)cc1OCC | 97.5% |
| CCc1ccc(N(C(=O)c2csnn2)C(C(=O)NC(C)(C)CC)c2cccnc2)cc1 (stereo not given) | 90.1% |
| O=C1OC(c2ccccc2)/C(=C(/O)c2ccc(Cl)cc2)C1=O (stereo not given) | 96% |
| CC(C)c1noc2ncc(C(=O)c3cc(Cl)cc(Cl)c3O)cc12 | 94.7% [at 20 µM] |
| CCCCn1c(=O)nc2n(-c3ccccc3)c3ccccc3cc-2c1=O | 96.6% |
| O=C1c2ccccc2C(=O)c2c(/C=C/N3CCCCC3)ccnc21 | 87.5% |
| O=c1ccc2c(-c3ccccc3S(=O)(=O)O)c3ccc(O)c(O)c3oc-2c1O | 83.3% |

| Structure (SMILES) | viability |
| --- | --- |
| O=S(=O)(Nc1c(O)ccc2ccccc12)c1ccccc1 | 91.4% |
| Cc1ccc(S(=O)(=O)NN2C(=O)/C(=C/c3ccc(C(=O)O)cc3)SC2=S)cc1 | 96.6% |
| N#CC1=C(N)N(c2ccccc2)C2=C(C(=O)CCC2)C1c1ccsc1 (stereo not given) | 99.9% |
| C=CCn1c(SCC(=O)c2ccccc2)nnc1-c1ccc2c(c1)OCO2 | 97.8% |
| N#C/C(=C\c1cccs1)C(=O)c1ccccc1 | 102% |
| CC(=O)OCC1=C(C(=O)O)N2C(=O)C(NC(=O)CCn3nc(C(F)(F)F)c(Br)c3C3CC3)C2SC1 (stereo not given) | 105% |
| COc1ccc(N2CCN(C(=O)CCC(=O)N3Cc4ccccc4Oc4ncccc43)CC2)cc1 | 95% |
| CN1C(C(=O)NCc2cccs2)=CC(c2ccc(F)cc2)=NS1(=O)=O | 103% |
| O=C(O)C(c1ccccc1)N1C(=O)/C(=C/c2cccs2)SC1=S (stereo not given) | 104% |
| Nc1ccc(S(=O)(=O)Nc2nccs2)cc1N=Nc1ccccc1[N+](=O)[O-] | 88.8% |
| CCOC(=O)c1cc(-c2ccco2)nc2c1c(C)nn2CCC#N | 88.5% |
| COc1cc(C(C2C(=O)CC(C)(C)CC2=O)C2C(=O)CC(C)(C)CC2=O)ccc1O | 102% |
| COc1cccc(/C=C2\SC(=S)N(NS(=O)(=O)c3ccccc3)C2=O)c1OC | 81.7% |
| CN(C)c1ccc(C=Nc2ccc(N(C)C)cc2)cc1 | 101% |
| O=C1NC(=S)N/C1=C/C=C/c1ccccc1 | 93.6% |
| CCCC(C(=O)O)N1C(=O)/C(=C2\C(=O)N(C)c3ccccc32)SC1=S (stereo not given) | 97.8% |
| CCN1/C(=C2\C(=O)N(C)C(=S)N2C)C=Cc2cc(OC)ccc21 | 91.1% |
| O=C(O)CN1C(=O)/C(=C\c2cccc(OCc3ccc(Cl)cc3Cl)c2)SC1=S | 87% |
| O=C(CNC(=O)N1CC(=O)Nc2ccccc21)Nc1cccc(F)c1 | 98.9% |
| O=C(O)c1[nH]c2ccccc2c1C(c1ccccc1)c1c(C(=O)O)[nH]c2ccccc12 | 99.6% |
| CC(C)(C)c1ccc(S(=O)(=O)/N=C2\C=C(NS(=O)(=O)c3ccccc3)C(=O)c3ccccc32)cc1 | 102% [at 20 µM] |
| O=C(O)c1ccc(Nc2nc3ccccc3nc2NS(=O)(=O)c2ccc(F)cc2)cc1 | 86.9% |
| Cc1ccc(/C=C2\S/C(=N/S(=O)(=O)c3cccs3)NC2=O)cc1 | 93.7% |
| O=C(O)c1ccc(NS(=O)(=O)c2ccc3c(c2)C(=O)c2cc(S(=O)(=O)Nc4ccc(C(=O)O)cc4)ccc2-3)cc1 | 105% |

| Structure (SMILES) | viability |
| --- | --- |
| O=C(O)c1ccc(NC2=C/C(=N/S(=O)(=O)c3cccs3)c3ccccc3C2=O)cc1 | 82.7% |
| Cc1ccc(S(=O)(=O)/N=C2\C=C(NS(=O)(=O)c3ccc(C)cc3)C(=O)c3ccccc32)cc1 | 101% [at 20 µM] |
| Cc1ccc(N2C(N)=C(C#N)C(c3cccnc3)C3=C2CCCC3=O)cc1 (stereo not given) | 84.3% |
| C=CCOc1cccc(C2C(C(=O)c3cc4ccccc4o3)=C(O)C(=O)N2c2cc(C)on2)c1 (stereo not given) | 85% |
| CCOc1ccc(NS(=O)(=O)c2ccc(Cl)c(N=Nc3c(O)[nH]c(=S)[nH]c3=O)c2)cc1Br | 94.2% |
| C/C(=N\Nc1cccc(C(=O)O)c1)c1ccc2c(c1)Nc1ccccc1S2 | 91.2% |
| CC(N=Cc1cccc(O)c1O)c1ccccc1 (stereo not given) | 92% |
| CSc1ccc(C(c2c(C(=O)O)[nH]c3ccccc23)c2c(C(=O)O)[nH]c3ccccc23)cc1 | 103% |
| CN(C(=S)Nc1ccc(SC(F)F)cc1)c1ccc(O)cc1 | 90.9% |
| CC(C)c1nc(SCC(=O)N2CCCC2)c2ccccc2n1 | 99.6% |
| CC(=O)OCC1=C(C(=O)O)N2C(=O)C(NC(=O)c3ccc(COc4c(C)cccc4Cl)o3)C2SC1 (stereo not given) | 108% |
| Cc1ccc([C@@H]2CC=C(C(=O)O)[C@H](c3ccc(Br)cc3)N2S(=O)(=O)c2ccc(C)cc2)cc1 | 100% |
| CC1=C/C(=C(/c2cc(C)c(O)c(Br)c2)c2ccccc2S(=O)(=O)O)C=C(Br)C1=O | 89.2% |
| COc1cc(/C=C2\SC(=S)N(C(C(=O)O)c3ccccc3)C2=O)cc(OC)c1OC (stereo not given) | 89.6% |
| C[N+](C)(CCOc1ccccc1)Cc1ccccc1 (tested in a mixture with another compound) | 102% |
| O=C(CSc1nc2scc(-c3ccco3)c2c(=O)n1-c1ccccc1)NCC1CCCO1 (stereo not given) | 91% |
| CC(C)(C)C1CCc2c(sc(NC(=O)C3CC=CCC3C(=O)O)c2C#N)C1 (stereo not given) | 87.3% |
| O=C(NC(NC(=S)Nc1ccccc1C(=O)O)C(Cl)(Cl)Cl)c1ccccc1 (stereo not given) | 102% |
| C=CCOc1ccc(C(c2c(C(=O)O)[nH]c3ccccc23)c2c(C(=O)O)[nH]c3ccccc23)cc1 | 94.7% |
| COc1cccc(C=Nc2cc(C(C)C)c(O)cc2C)c1O | 101% |
| O=C(O)COc1ccccc1/C=N/NC(=O)c1cc(-c2ccc(Cl)cc2)nc2ccccc12 | 84.9% |
| Cc1c(Cl)cccc1NS(=O)(=O)c1ccc2c(c1)C1C=CCC1C(c1ccc(C(=O)O)cc1)N2 (stereo not given) | 94.9% |
| CCOc1ccc(N(C)C(=O)CCc2nnc3ccc(N4CCCC4)nn23)cc1 | 97.5% |
